Measurements: PubChem BioAssay (NCI)
This is part of a sample that, as a whole, favours compounds with a hit. Of some 79,000 tested, about 15% had one in any assay. The source made the active and inactive calls. No stated cut-off is given here; in the data, active means growth inhibition above about 70%; inactive means the rest. Where a SMILES comes first, the peptide text is derived from it. [ ]: non-standard residue; d: D form. pGlu = O=C1CC[CH](C(=O)O)N1

Experiments:
[1] = NCI Yeast Anticancer Drug Screen. Data for the rad50 strain (AID 155);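 further: 0% = growth of vehicle-only cultures of the same strain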; details: S. cerevisiae rad50 strain growth inhibition; at 50.0 µM; hits give high values
Outline: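 Relative growth inhibition (compound vs vehicle) was measured in yeast with a defined repair-gene alteration.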

[2] = NCI Yeast Anticancer Drug Screen. Data for the mec2-1 strain (AID 157); details: S. cerevisiae mec2-1 strain, at 50.0 µM, hits give high values
Outline: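 mec2-1 yeast strain, carrying an alteration in DNA damage repair or cell cycle control, was exposed to compounds; growth inhibition was measured relative to vehicle-treated controls.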

[3] = NCI Yeast Anticancer Drug Screen. Data for the sgs1 mgt1 strain (AID 161);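 further: 0% = growth of cultures given vehicle only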; details: S. cerevisiae sgs1 mgt1 strain, at 50.0 µM, hits give high values
Outline: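 Growth of a repair-deficient yeast mutant was monitored after compound treatment and expressed as inhibition relative to vehicle-treated cultures.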

[4] = NCI Yeast Anticancer Drug Screen. Data for the cln2 rad14 strain (AID 165);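 further: 0% = growth equal to vehicle treated cultures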; details: S. cerevisiae cln2 rad14 strain, at 50.0 µM, hits give high values
Outline: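 Yeast carrying cln2 and rad14 alterations (cell cycle control and DNA damage repair) were exposed to compounds. Growth inhibition was measured against vehicle-treated controls.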

[5] = NCI Yeast Anticancer Drug Screen. Data for the bub3 strain (AID 167); details: S. cerevisiae bub3 mutant strain, at 50.0 µM, hits give high values
Outline: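 Screening used yeast with an engineered genetic alteration affecting cell cycle control. Compound-exposed cultures were compared with vehicle cultures, and reduced growth was taken as inhibition.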

[6] = NCI Yeast Anticancer Drug Screen. Data for the mlh1 rad18 strain (AID 175); details: S. cerevisiae mlh1 rad18 strain growth inhibition; at 50.0 µM; hits give high values
Outline: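 Growth inhibition of the yeast strain was measured after compound exposure and expressed relative to vehicle-treated controls. The strain carries defined defects in DNA damage repair.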

Measured: growth inhibition

CCOC(=O)c1nc2ccc(C(F)(F)F)cc2nc1NCc1ccc(OC)cc1
inactive: [1] 4.6% | [2] 9.8% | [3] -1.15% | [4] 17.2% | [5] 5.15% | [6] -15.7%

CCCCOC(=O)c1ccc(O)cc1.[Zn+2]
inactive: [1] -31.1% | [2] -11.6% | [3] -16.6% | [4] -41.9% | [5] -22.4% | [6] -35.4%

Cc1ccc(/C=N/NC(=O)Cc2cccc3ccccc23)cc1
inactive: [1] -1.75% | [2] 13.4% | [3] 32.9% | [4] -10.9% | [5] 17.1% | [6] 21.1%

CN(CCCN)CCCN
inactive: [1] -41.4% | [2] -11.2% | [3] -32.6% | [4] -55.6% | [5] -28.6% | [6] -21.7%

CC(Oc1ccccc1)C(=O)Nc1ccc(F)cc1 (stereo unspecified)
inactive: [1] -1% | [2] 9.5% | [3] 17.8% | [4] -11.1% | [5] 35.9% | [6] 17.6%

CC(=O)c1ccc2cc(Cl)ccc2c1
inactive: [1] 30.2% | [2] 3.45% | [3] 3.5% | [4] -29.9% | [5] 0.35% | [6] 4.2%

CCN(CC)CCNCc1c[nH]c(=S)[nH]c1=O
inactive: [1] -7.25% | [2] -1% | [3] -19.4% | [4] -1.05% | [5] 1.35% | [6] -9.45%

CCCCCCCCCSCCS
inactive: [1] -14.1% | [2] 7.4% | [3] 2% | [4] -16.2% | [5] -19.4% | [6] -22.2%

CC(O)C(O)C(O)C1OC1=O (stereo unspecified)
inactive: [1] 0.95% | [2] -9.8% | [3] 0.75% | [4] -43% | [5] -8.9% | [6] -1.05%

C/C(=N\NC(=S)Nc1ccc(S(=O)(=O)O)cc1)c1ccccn1
inactive: [1] 21.3% | [2] 18.4% | [3] 34.5% | [4] 19.1% | [5] 33.2% | [6] 50.5%

COc1ccc(NC(=O)COC(=O)c2cccc3c(=O)c4ccccc4[nH]c23)cc1
inactive: [1] 43.4% | [2] 41.2% | [3] 27.4% | [4] 23.2% | [5] 21.2% | [6] 48.6%

CC12CCC(O)CC1=CCC1C2CCC2(C)C(C(O)CC(O)(C(F)(F)F)C(F)(F)F)CCC12 (stereo unspecified)
inactive: [1] 30.1% | [2] 48% | [3] 47.9% | [4] 3.95% | [5] 25.9% | [6] 40.5%

CC1(CCN2CCCC2)NC(=O)NC1=O (stereo unspecified)
inactive: [1] 15.9% | [2] -20.3% | [3] -5.25% | [4] 1.05% | [5] 3.4% | [6] 10.9%

CSc1ccc(NC(=S)SCc2ccc3c(c2)OCO3)cc1Cl
active: [1] 95.7% | [2] 98.6% | [3] 98% | [4] 84.3% | [5] 97.5% | [6] 97.2%

CC(COc1cc(Cl)c(Cl)cc1Cl)OC(=O)COc1ccc(Cl)cc1Cl (stereo unspecified)
inactive: [1] 8.75% | [2] 8.85% | [3] 7.7% | [4] 28.5% | [5] 2.9% | [6] 7%

COc1ccc(Cc2cc(N=NC(N)=O)c(C)cc2O)cc1
inactive: [1] -7.35% | [2] -5.65% | [3] -2.55% | [4] 1.75% | [5] 3.5% | [6] 4.55%

Cc1ccc(N=N/C(=N/NC(=O)c2cc(Cl)ccc2C(=O)c2ccccc2)c2ccc(N(CCC#N)CCC#N)cc2C)cc1
inactive: [1] -8.5% | [2] 2.5% | [3] -18.5% | [4] -2.1% | [5] -23.6% | [6] 5.2%

O=C1C/C(=C\c2cccc([N+](=O)[O-])c2)C(=O)N1
inactive: [1] 9.7% | [2] 11.3% | [3] -5.4% | [4] -11.3% | [5] -2.8% | [6] -3.2%

CCOC(=O)CCCN(c1ccc(OC)c(OC)c1)S(=O)(=O)c1ccc(C)cc1
inactive: [1] 32.1% | [2] 12.7% | [3] 43% | [4] 18.8% | [5] 16.4% | [6] 34.2%

CC(CC(=O)O)C(C)C(=O)O (stereo unspecified)
inactive: [1] -7.9% | [2] -4.45% | [3] -6.4% | [4] -7.7% | [5] 0.5% | [6] -13.4%

Cc1cc(C)n(-c2ccc([N+](=O)[O-])cn2)n1
inactive: [1] 4.55% | [2] 12% | [3] -1.3% | [4] -8.2% | [5] 9.85% | [6] 5.25%

CC(=O)n1ccc(=O)[nH]c1=O
inactive: [1] 8.9% | [2] 0.2% | [3] 0.45% | [4] -38.8% | [5] -11.9% | [6] 16.4%

COC(=O)c1cccnc1C#N
inactive: [1] 2.2% | [2] -0.95% | [3] 2.9% | [4] -5.95% | [5] 0.55% | [6] 0.4%

Cc1nc2ccccc2c(=O)n1C
inactive: [1] -7.5% | [2] -17.9% | [3] 10.7% | [4] 2.35% | [5] -5.4% | [6] 3.95%

O=C1c2c(nc3ccccc3c2-c2ccccc2)CN1Nc1ccccc1
inactive: [1] -12% | [2] -24.9% | [3] -9.45% | [4] 5.65% | [5] -37.7% | [6] -19.4%

COc1ccc2cc(C(=O)Nc3ccc(O)c(C(=O)O)c3)ccc2c1OC
inactive: [1] -2.2% | [2] 0.5% | [3] -7.6% | [4] -10.6% | [5] 2.95% | [6] -22.6%

O=C(O)C12CCCC(CCC1)C2
inactive: [1] -2.2% | [2] 1.05% | [3] -3.8% | [4] -4.35% | [5] -0.2% | [6] -0.55%

CC(NC(=O)C(Cc1cnc[nH]1)NC(=O)C1CCC(=O)N1)C(N)=O (stereo not drawn) ([pGlu]-His-Ala-NH2; configuration not given here)
inactive: [1] -15.4% | [2] -75% | [3] -17.3% | [4] -21.8% | [5] -12.7% | [6] -25.9%

O=C(/C=C(\C(=O)c1ccccc1)c1ccccc1)c1ccc(-c2ccccc2)cc1
inactive: [1] 8.2% | [2] -2.35% | [3] -3.15% | [4] -6.9% | [5] -3.45% | [6] -16.9%

COc1nc(N)c([N+](=O)[O-])c(OC)n1
inactive: [1] -11.9% | [2] -14.8% | [3] -2.7% | [4] -28.2% | [5] -9.85% | [6] -19.4%

Cc1ccn2nnnc2c1
inactive: [1] -8.45% | [2] -11.2% | [3] -1.2% | [4] 1% | [5] 3.45% | [6] -17.6%

CC(=O)c1ccc(O)c(C=O)c1O
inactive: [1] 11.7% | [2] 9.3% | [3] 27.1% | [4] 2.65% | [5] -2.9% | [6] 31.9%

Cc1cccc(-n2c(N)c(-c3nc4ccccc4[nH]3)sc2=S)c1
inactive: [1] 6.7% | [2] -11.9% | [3] 13.4% | [4] 10.2% | [5] 3.4% | [6] 2.6%

COc1ccc(C(O)Cc2cc(=O)cc(-c3ccccc3)[nH]2)cc1 (stereo unspecified)
inactive: [1] 2.2% | [2] -4.95% | [3] 2.2% | [4] -40.3% | [5] 9.85% | [6] -1.4%

CCCNC(=O)C1C(=O)C(=O)N(CCC)C1=O (stereo unspecified)
inactive: [1] 7.8% | [2] 4.45% | [3] 4.1% | [4] -4.5% | [5] -3.9% | [6] 4.05%

c1ccc2oc(-c3ccc4c(c3)OCO4)nc2c1
inactive: [1] 14.8% | [2] 42.8% | [3] 11.6% | [4] 4.5% | [5] -2.75% | [6] -0.2%

O=C1NCCS(=O)(=O)N2CCC[C@@H]12
inactive: [1] 54.4% | [2] -20% | [3] 5.1% | [4] 21.4% | [5] -19.6% | [6] -14.9%

O=C(/C=C/c1cccc(O)c1)c1ccccc1
active: [6] 92%
inactive: [1] 29.4% | [2] 8.25% | [3] 38.4% | [4] 59.8% | [5] -5.6%

CN=C(NC#N)NCCSCc1nc[nH]c1C
inactive: [1] 20.3% | [2] 16.8% | [3] -17.5% | [4] -5.2% | [5] -16.6% | [6] -29.2%

Clc1ccccc1CSc1cnnc(SCc2ccccc2Cl)c1SCc1ccccc1Cl
inactive: [1] -0.1% | [2] 13.3% | [3] 6.4% | [4] 22.9% | [5] 10.7% | [6] 27.6%

Brc1cc2c(cc1C=NC1CCCCC1)OCO2
inactive: [1] 25.6% | [2] 22.8% | [3] -4.05% | [4] 6.8% | [5] 18.8% | [6] 43.7%
